PubChem BioAssay
Potency and affinity values are given separately. Inconclusive results are not listed. Calls of active or inactive are those of the source. Unless noted, the rule behind the calls is not given here.

Columns and labels:
[1] = cytotoxicity in PAX8-dependent RMG-1 cells, dose response, cell-based, cherry-pick (AID 687029;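 active = signal drop whose fitted half-maximal concentration is at most twice the top valid dose, in every test run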;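 note: cells exposed to compound for 96 hours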)
[2] = cytotoxicity in IOSE-T80 ovarian epithelial cells, dose response, selectivity assay for PAX8 inhibitor project, cell-based, cherry-pick (AID 687032;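 active = fitted half-maximal concentration for viability loss no higher than twice the top valid dose, in every repeat run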;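 note: cells exposed to compound for 96 h before reading; 0% = neutral control wells and -100% = 2 µM mitoxantrone kill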)
[3] = inhibitors of CMV-promoter luciferase reporter, dose response, counter-screen for Pax8 inhibitor project, cell-based, HEK293, luminescence, dry powder (AID 743020;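 active = signal-lowering compounds whose fitted half-maximal concentration is at or below twice the top tested dose in every run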;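 note: HEK293 cells stably expressing the CMV luciferase reporter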)
[4] = non-specific cell cytotoxicity, dose response, cytotoxicity control for PAX8 inhibitor project, plate reader, dry powder samples (AID 743021)
[5] = IGROV1 ovarian cancer cell cytotoxicity, dose response, PAX8 inhibitor project, plate reader, dry powder samples (AID 743043);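 note: more negative means fewer viable cells or more cytotoxicity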
[6] = NIH:OVCAR-3 ovarian cancer cell cytotoxicity, dose response, PAX8 inhibitor project, plate reader, dry powder samples (AID 743044); settings: max activity: at 35 µM, active compounds read low unless noted
[7] = IOSE-T80 ovarian epithelial cell cytotoxicity, dose response, cytotoxicity control for PAX8 inhibitor project, plate reader, dry powder samples (AID 743045);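 note: 0% = neutral control median and -100% = positive control median; more negative values mean more cell killing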
[8] = A2780 ovarian cancer cell cytotoxicity, dose response, cytotoxicity control, plate reader, dry powder samples (AID 743046);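 note: 0% = neutral control wells and -100% = cytotoxic reference compound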
[9] = cytotoxicity in OVCAR8 ovarian cancer cells, dose response, PAX8 project, cell-based, plate reader, dry powder samples (AID 743197)
[10] = A549 cell cytotoxicity, dose response, cytotoxicity control, plate reader, cherry-pick, antagonist series (AID 743412);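 note: 0% = neutral control wells and -100% = positive control wells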
[11] = HepG2 cell cytotoxicity, dose response, cytotoxicity control, plate reader, cherry-pick, antagonist series (AID 743416);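 note: 0% = neutral control wells and -100% = positive control wells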

C[C@@H]1CCCCO[C@H](CN(C)Cc2ccc(C(F)(F)F)cc2)[C@H](C)CN([C@H](C)CO)C(=O)c2cc(NC(=O)Nc3ccc(F)cc3)ccc2O1
inactive: outcome [1] | outcome [2] | outcome [3] | outcome [4] | outcome [5] | max activity [6] 10.2% [at 1 µM, active compounds read low] | outcome [7] | outcome [8] | outcome [9]

Cc1ccc(S(=O)(=O)Nc2ccc3c(c2)C(=O)N([C@@H](C)CO)C[C@@H](C)[C@H](CN(C)S(=O)(=O)c2ccc(Cl)cc2)OCCCC[C@@H](C)O3)cc1
inactive: outcome [1] | outcome [2] | outcome [3] | outcome [4] | outcome [5] | max activity [6] 20.2% [at 0.26 µM, active compounds read low] | outcome [7] | outcome [9]

C[C@H](CO)N1C[C@H](C)[C@H](CN(C)Cc2ccc(C(F)(F)F)cc2)OCCCC[C@H](C)Oc2ccc(NC(=O)Nc3ccccc3)cc2C1=O
inactive: outcome [1] | outcome [2] | outcome [3] | outcome [4] | outcome [5] | outcome [7]

N#Cc1cccc(-c2ccc3c(c2)[C@@H]2[C@@H](CCN2S(=O)(=O)c2ccc(F)cc2)[C@@H](CO)N3)c1
inactive: outcome [1] | outcome [2] | outcome [3] | outcome [4] | outcome [5] | max activity [6] 5.91% | outcome [7] | outcome [9]

C[C@@H]1CN([C@H](C)CO)C(=O)c2cc(NC(=O)Nc3ccc(F)cc3)ccc2O[C@@H](C)CCCCO[C@H]1CN(C)S(=O)(=O)c1ccc(F)cc1
inactive: outcome [1] | outcome [2] | outcome [3] | outcome [4] | outcome [5] | max activity [6] -9.65% [at 0.5 µM, active compounds read low] | outcome [7] | outcome [9]

C[C@@H]1CCCCO[C@H](CN(C)C(=O)C2CCCCC2)[C@H](C)CN([C@@H](C)CO)C(=O)c2cc(NS(=O)(=O)c3ccc(Cl)cc3)ccc2O1
inactive: outcome [1] | outcome [2] | outcome [3] | outcome [4] | outcome [5] | outcome [7]

C[C@@H]1CCCCO[C@@H](CN(C)Cc2ccc(Cl)c(Cl)c2)[C@H](C)CN([C@@H](C)CO)C(=O)c2cc(NC(=O)Nc3ccccc3)ccc2O1
inactive: outcome [1] | outcome [2] | outcome [3] | outcome [4] | outcome [5] | max activity [6] 10.2% [at 16 µM, active compounds read low] | outcome [7] | outcome [9]

CNC[C@@H]1Oc2cc(C#CC3CCCCC3)ccc2S(=O)(=O)N([C@@H](C)CO)C[C@@H]1C
inactive: outcome [1] | outcome [2] | outcome [3] | outcome [4] | outcome [5] | max activity [6] 17.9% [at 0.26 µM, active compounds read low] | outcome [7] | outcome [8] | outcome [9]

C[C@@H]1CN([C@@H](C)CO)C(=O)Cc2cc(NC(=O)c3ccncc3)ccc2O[C@@H]1CN(C)Cc1ccc(-c2ccccc2)cc1
inactive: outcome [1] | outcome [2] | outcome [3] | outcome [4] | outcome [5] | max activity [6] 8.74% [at 0.26 µM, active compounds read low] | outcome [7] | outcome [8] | outcome [9]

O=C(CN1C(=O)c2ccccc2S1(=O)=O)c1ccccc1Cl
inactive: outcome [1] | outcome [2] | outcome [3] | outcome [4] | outcome [5] | outcome [6] | outcome [7] | outcome [8] | outcome [10] | outcome [11]

C[C@@H]1CN([C@@H](C)CO)C(=O)c2cccc(NC(=O)c3ccncc3)c2O[C@@H]1CN(C)S(=O)(=O)c1cccs1
inactive: outcome [1] | outcome [2] | outcome [3] | outcome [4] | outcome [5] | max activity [6] 14.9% [at 2.1 µM, active compounds read low] | outcome [7] | outcome [9]

Cc1noc(C)c1NC(=O)Nc1cccc2c1O[C@H](CN(C)Cc1ccc(C(F)(F)F)cc1)[C@H](C)CN([C@@H](C)CO)C2=O
inactive: outcome [1] | outcome [2] | outcome [3] | outcome [4] | outcome [5] | max activity [6] -18.3% | outcome [7] | outcome [9]

C[C@@H]1CN([C@H](C)CO)C(=O)c2cc(NS(=O)(=O)c3ccc(F)cc3)ccc2O[C@@H](C)CCCCO[C@H]1CN(C)Cc1ccccc1
inactive: outcome [1] | outcome [2] | outcome [3] | outcome [4] | outcome [5] | max activity [6] 22.1% [at 1 µM, active compounds read low] | outcome [7] | outcome [9]

C[C@H](CO)N1C[C@H](C)[C@@H](CN(C)Cc2ccc(Cl)c(Cl)c2)OCCCC[C@H](C)Oc2ccc(NS(=O)(=O)c3ccccc3)cc2C1=O
inactive: outcome [1] | outcome [2] | outcome [3] | outcome [4] | outcome [5] | max activity [6] -29.2% [at 2.1 µM, active compounds read low] | outcome [7] | outcome [9]

C[C@@H]1CCCCO[C@H](CN(C)Cc2ccc(C(F)(F)F)cc2)[C@@H](C)CN([C@@H](C)CO)C(=O)c2cc(NS(=O)(=O)c3cccs3)ccc2O1
inactive: outcome [1] | outcome [2] | outcome [3] | outcome [4] | outcome [5] | max activity [6] -7.27% [at 0.5 µM, active compounds read low] | outcome [7] | outcome [8] | outcome [9]

O=C(Nc1ccc(F)cc1)N1CCCCN2[C@@H](CO)[C@@H](c3ccc(-c4cccc(F)c4)cc3)[C@@H]2C1
inactive: outcome [1] | outcome [2] | outcome [3] | outcome [4] | outcome [5] | max activity [6] -20% | outcome [7] | outcome [9]

C[C@@H]1CN([C@H](C)CO)C(=O)c2cc(NC(=O)Nc3ccc(C(F)(F)F)cc3)ccc2O[C@@H](C)CCCCO[C@@H]1CN(C)Cc1ccc(Cl)c(Cl)c1
inactive: outcome [1] | outcome [2] | outcome [3] | outcome [4] | outcome [5] | outcome [7]

C[C@@H]1CCCCO[C@H](CN(C)S(=O)(=O)c2ccccc2)[C@H](C)CN([C@@H](C)CO)C(=O)c2cc(NS(=O)(=O)c3ccc(Cl)cc3)ccc2O1
inactive: outcome [1] | outcome [2] | outcome [3] | outcome [4] | outcome [5] | outcome [7]

Cc1noc(C)c1S(=O)(=O)N(C)C[C@H]1OCCCC[C@@H](C)Oc2ccc(NS(=O)(=O)c3ccc(Cl)cc3)cc2C(=O)N([C@@H](C)CO)C[C@H]1C
inactive: outcome [1] | outcome [2] | outcome [3] | outcome [4] | outcome [5] | max activity [6] -28.8% [at 2.1 µM, active compounds read low] | outcome [7] | outcome [9]

C[C@H]1CCCCO[C@H](CN(C)S(=O)(=O)c2ccc(Cl)cc2)[C@@H](C)CN([C@@H](C)CO)C(=O)c2cc(NS(=O)(=O)c3ccc(F)cc3)ccc2O1
inactive: outcome [1] | outcome [2] | outcome [3] | outcome [4] | outcome [5] | max activity [6] -9.44% [at 4.2 µM, active compounds read low] | outcome [7] | outcome [9]

C[C@@H]1CCCCO[C@@H](CN(C)C(=O)Nc2ccccc2)[C@H](C)CN([C@H](C)CO)C(=O)c2cc(NC(=O)Nc3ccc(C(F)(F)F)cc3)ccc2O1
inactive: outcome [1] | outcome [2] | activity change, negative = inhibition [3] 5.92% [at 8 µM] | outcome [4] | outcome [5] | max activity [6] 33.8% [at 16 µM, active compounds read low] | outcome [7] | outcome [8] | outcome [9]

C[C@H]1CN([C@@H](C)CO)C(=O)Cc2cc(NC(=O)Nc3ccc(C(F)(F)F)cc3)ccc2O[C@H]1CN(C)C(=O)Nc1ccc(C(F)(F)F)cc1
inactive: outcome [1] | outcome [2] | outcome [3] | outcome [4] | outcome [5] | max activity [6] 24.3% [at 0.56 µM, active compounds read low] | outcome [7] | outcome [9]

C[C@@H]1CCCCO[C@@H](CN(C)Cc2ccc(C(F)(F)F)cc2)[C@H](C)CN([C@H](C)CO)C(=O)c2cc(NC(=O)Nc3ccccc3)ccc2O1
inactive: outcome [1] | outcome [2] | outcome [3] | outcome [4] | outcome [5] | outcome [7]

CCCC#Cc1ccc([C@@H]2[C@H]3CN(S(=O)(=O)c4ccccc4F)CCCCN3[C@H]2CO)cc1
inactive: outcome [1] | outcome [2] | outcome [3] | outcome [4] | outcome [5] | max activity [6] 36.9% [at 8 µM, active compounds read low] | outcome [7] | outcome [8] | outcome [9]

CC(C)CC#Cc1ccc([C@@H]2[C@@H](CO)N3CCCCN(S(=O)(=O)c4ccc(F)cc4)C[C@H]23)cc1
inactive: outcome [1] | outcome [2] | outcome [3] | outcome [4] | outcome [5] | max activity [6] 15.4% [at 16 µM, active compounds read low] | outcome [7] | outcome [9]

Cc1ccc(S(=O)(=O)Nc2ccc3c(c2)C(=O)N([C@@H](C)CO)C[C@H](C)[C@@H](CN(C)C(=O)Nc2ccc(C(F)(F)F)cc2)OCCCC[C@H](C)O3)cc1
inactive: outcome [1] | outcome [2] | outcome [3] | outcome [4] | outcome [5] | max activity [6] -5.62% | outcome [7] | outcome [8] | outcome [9]

COc1ccccc1-c1ccc2c(c1)[C@H]1[C@H](CCN1S(=O)(=O)c1ccccc1F)[C@H](CO)N2
inactive: outcome [1] | outcome [2] | outcome [3] | outcome [4] | outcome [5] | max activity [6] -17.4% | outcome [7] | outcome [8] | outcome [9]

C[C@@H]1CN([C@H](C)CO)C(=O)c2cc(NS(=O)(=O)c3ccc(Cl)cc3)ccc2O[C@@H](C)CCCCO[C@H]1CN(C)C(=O)C1CCCCC1
inactive: outcome [1] | outcome [2] | outcome [3] | outcome [4] | outcome [5] | max activity [6] -15.5% [at 0.56 µM, active compounds read low] | outcome [7] | outcome [9]
